# Test results published in publication PMC5540273 (PLoS ONE, 2017).
# Where two headings read alike, the source gives them in different places.
# Experiments:
# Details in all cases: n = 1
# GRK7 = system: GRK7
# GSK3A = system: GSK3A
# GSK3B = system: GSK3B
# HASPIN = system: T1, HASPIN
# T1 construct: gene GSG2
# HCK = system: HCK
# HIPK1 = system: HIPK1
# HIPK2 = system: HIPK2
# HIPK3 = system: HIPK3
# HIPK4 = system: HIPK4
# HPK1 = system: HPK1
# HUNK = system: HUNK
# ICK = system: ICK
# IGF1R = system: IGF1R
# IKK-alpha = system: T2, IKK-alpha
# T2 construct: gene CHUK
# IKK-beta = system: T3, IKK-beta
# T3 construct: gene IKBKB
# IKK-epsilon = system: T4, IKK-epsilon
# T4 construct: gene IKBKE
# INSRR = system: INSRR
# INSR = system: INSR
# IRAK1 = system: IRAK1
# IRAK3 = system: IRAK3
# [1] = concentration: 1 μM, replicates: in singlicate
# 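Note: KINOMEscan kinase panel screen.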
compound,measurement,setting,value
Cc1cc(NCC(c2ccccc2)c2ccccc2)nc(NCc2ccc(C(F)(F)F)cc2)n1 [GW497681],%Inh,GRK7; [1],0%
same,%Inh,GSK3A; [1],4%
same,%Inh,GSK3B; [1],0%
same,%Inh,HASPIN; [1],0%
same,%Inh,HCK; [1],0%
same,%Inh,HIPK1; [1],0%
same,%Inh,HIPK2; [1],0%
same,%Inh,HIPK3; [1],0%
same,%Inh,HIPK4; [1],0%
same,%Inh,HPK1; [1],23%
same,%Inh,HUNK; [1],13%
same,%Inh,ICK; [1],0%
same,%Inh,IGF1R; [1],27%
same,%Inh,IKK-alpha; [1],0%
same,%Inh,IKK-beta; [1],0%
same,%Inh,IKK-epsilon; [1],26%
same,%Inh,INSRR; [1],0%
same,%Inh,INSR; [1],0%
same,%Inh,IRAK1; [1],23%
same,%Inh,IRAK3; [1],0%
Cc1ccc(NC(=O)Nc2cccc(C(F)(F)F)c2)cc1 [GSK955403],%Inh,GRK7; 1 µM,10%
same,%Inh,GSK3A; 1 µM,0%
same,%Inh,GSK3B; 1 µM,0%
same,%Inh,HASPIN; 1 µM,12%
same,%Inh,HCK; 1 µM,0%
same,%Inh,HIPK1; 1 µM,8%
same,%Inh,HIPK2; 1 µM,0%
same,%Inh,HIPK3; 1 µM,0%
same,%Inh,HIPK4; 1 µM,0%
same,%Inh,HPK1; 1 µM,0%
same,%Inh,HUNK; 1 µM,0%
same,%Inh,ICK; 1 µM,0%
same,%Inh,IGF1R; 1 µM,0%
same,%Inh,IKK-alpha; 1 µM,0%
same,%Inh,IKK-beta; 1 µM,0%
same,%Inh,IKK-epsilon; 1 µM,0%
same,%Inh,INSRR; 1 µM,0%
same,%Inh,INSR; 1 µM,0%
same,%Inh,IRAK1; 1 µM,0%
same,%Inh,IRAK3; 1 µM,100%
COC(=O)c1c(-c2ccccc2)c2cc(OC)ccc2c(=O)n1Cc1ccccc1,%Inh,GRK7; [1],24%
same,%Inh,GSK3A; [1],14%
same,%Inh,GSK3B; [1],18%
same,%Inh,HASPIN; [1],3%
same,%Inh,HCK; [1],22%
same,%Inh,HIPK1; [1],7%
same,%Inh,HIPK2; [1],11%
same,%Inh,HIPK3; [1],3%
same,%Inh,HIPK4; [1],0%
same,%Inh,HPK1; [1],0%
same,%Inh,HUNK; [1],0%
same,%Inh,ICK; [1],0%
same,%Inh,IGF1R; [1],0%
same,%Inh,IKK-alpha; [1],5%
same,%Inh,IKK-beta; [1],4%
same,%Inh,IKK-epsilon; [1],0%
same,%Inh,INSRR; [1],9%
same,%Inh,INSR; [1],0%
same,%Inh,IRAK1; [1],11%
same,%Inh,IRAK3; [1],12%
Fc1cc(Cl)ccc1Nc1ccnc2cc(I)ccc12 [GW551191],%Inh,GRK7; [1],0%
same,%Inh,GSK3A; [1],26%
same,%Inh,GSK3B; [1],3%
same,%Inh,HASPIN; [1],0%
same,%Inh,HCK; [1],0%
same,%Inh,HIPK1; [1],0%
same,%Inh,HIPK2; [1],0%
same,%Inh,HIPK3; [1],0%
same,%Inh,HIPK4; [1],0%
same,%Inh,HPK1; [1],35%
same,%Inh,HUNK; [1],45%
same,%Inh,ICK; [1],1%
same,%Inh,IGF1R; [1],6%
same,%Inh,IKK-alpha; [1],1%
same,%Inh,IKK-beta; [1],11%
same,%Inh,IKK-epsilon; [1],19%
same,%Inh,INSRR; [1],0%
same,%Inh,INSR; [1],0%
same,%Inh,IRAK1; [1],32%
same,%Inh,IRAK3; [1],11%
Cc1ccc(C(=O)Nc2ccc(Nc3ccnc4cc(-c5ccccn5)ccc34)cc2O)cc1.Cl [GW440146],%Inh,GRK7; [1],0%
same,%Inh,GSK3A; [1],7%
same,%Inh,GSK3B; [1],4%
same,%Inh,HASPIN; [1],30%
same,%Inh,HCK; [1],72%
same,%Inh,HIPK1; [1],8%
same,%Inh,HIPK2; [1],0%
same,%Inh,HIPK3; [1],4%
same,%Inh,HIPK4; [1],0%
same,%Inh,HPK1; [1],34%
same,%Inh,HUNK; [1],23%
same,%Inh,ICK; [1],0%
same,%Inh,IGF1R; [1],18%
same,%Inh,IKK-alpha; [1],0%
same,%Inh,IKK-beta; [1],0%
same,%Inh,IKK-epsilon; [1],16%
same,%Inh,INSRR; [1],0%
same,%Inh,INSR; [1],1%
same,%Inh,IRAK1; [1],28%
same,%Inh,IRAK3; [1],3%
